Data taken from PubChem BioAssay AID1224856 (National Center for Advancing Translational Sciences (NCATS), 2016).
Results filed as inconclusive are left out. Unmarked numbers belong to inactive results. The source made the active and inactive calls. Calls follow the shape of the dose curve; as a rule, active = well fitted curve in the direction sought with a large enough effect; inconclusive = small, poorly fitted or top-dose-only effect, or another doubt; inactive = no such curve, though single readings can be large or run the other way.

Experiment: Cell viability assay for measurement of the protective activity of small molecules against cell death caused by Zika virus infection in human astrocytes
Details: human astrocytes ZIKV-induced death, ATP luminescence, 72 h; series mostly up to 46.1 µM; protection from virus-induced death: at the top concentration
Excerpt: National Center for Advancing Translational Sciences [NCATS] Johns Hopkins University School of Medicine Florida State University Assay Overview: Zika virus infection causes cell death in certain cell types including human neural progenitor cells (hNPCs), astrocytes, and astrocytoma cell line (SNB-19). This cell viability assay measures the ATP content (level) in human astrocytes using a luminescence readout that is proportional to viable cell numbers. Decrease in the luminescence signal after Zika virus infection indicates the cell death caused by Zika virus. Small molecule inhibitors […] the decreased luminescence signal after Zika virus infection, indicating the protective effect of that small molecule on the cell death caused by Zika virus infection. This observed protective effect of small molecules against Zika virus induced cell death may result from inhibition of virus replication or cellular response to the virus infection.
Assay Protocol Summary: The medium for astrocytes contains AM basal medium (ScienCell, Cat.# 1801), AGS (ScienCell, Cat.# 1801), 10% FBS, and 1% Pen/Strep. The ATP content assay kit (PerkinElmer, Cat.# 6016731) was used to determine cell viability. The reagent was reconstituted and prepared as described by the manufacturer. Cells were seeded in 384- or 1536-well assay plates and cultured at 37 C with 5% CO2 for 16 to 20 hours. The typical cell seeding density in the 1536-well plate assay is 350 cells/well in 3 ul medium for astrocytes in the tissue cultured treated/PDL coated plates. Compounds were added to cells and incubated for one hour before addition of ZIKV solution to cells (2 FFU/cell). After incubation at 37 C with 5% CO2 for 72 hours, the reagent mixture of the ATP content assay kit was added to each well, followed by incubation at room temperature for 10 minutes. The luminescence intensity of the assay plates was measured using a ViewLux plate reader (PerkinElmer). […] The percentage inhibitions of the decreased cell viability by small molecule inhibitors were then calculated.

Compound	protection from virus-induced death	Potency
C=CCCCCCCCCC(=O)O	3.75%	–
O=C(O)c1ccccc1Nc1cccc(C(F)(F)F)c1	-4.67%	–
Cc1c(NC(=O)c2ccc(C(C)(C)C)cc2)cccc1-c1cn(C)c(=O)c(Nc2ccc(C(=O)N3CCOCC3)cc2)n1	1.63%	–
CC(C(=O)O)c1ccc(-c2ccccc2)c(F)c1 (stereo not given)	0%	–
COc1ccc(-c2cc(=S)ss2)cc1	3.7%	–
COc1cccc2c1C(=O)c1c(O)c3c(c(O)c1C2=O)C[C@@](O)(C(=O)CO)CC3OC1CC(N2CCOC(OC)C2)C(O)C(C)O1 (stereo not given in full)	–	436 nM (active)
COc1ccc(CC2=NN3C([C@@H](CCc4ccccc4)[C@@H](C)O)=NC(C)C3C(=O)N2)cc1OC (stereo not given in full)	-2.71%	–
O=S(=O)(O)c1ccc2nc(-c3ccccc3)[nH]c2c1	-6.93%	–
COCCn1c2c([n+](Cc3cnccn3)c1C)C(=O)c1ccccc1C2=O	-9.52%	–
N[C@H](CSC(c1ccccc1)(c1ccccc1)c1ccccc1)C(=O)O	-0.938%	–
CC[C@]1(O)C[C@H]2CN(CCc3c([nH]c4ccccc34)[C@@](C(=O)OC)(c3cc4c(cc3OC)N(C=O)[C@H]3[C@@](O)(C(=O)OC)[C@H](OC(C)=O)[C@]5(CC)C=CCN6CC[C@]43[C@@H]65)C2)C1	0.154%	–
Cc1ccc(O)c(N=Nc2ccccc2)n1	-7.13%	–
CC(C)[C@H]1C(=O)N[C@H](CO)Cc2c[nH]c3cccc(c23)N1C	–	1090 nM (active)
CC(=O)Nc1ccc([C@H](C)C(=O)Nc2ncc(C(C)C)s2)cc1	–	4890 nM (active)
O=c1cc(-c2ccccc2)oc2cc(O)cc(O)c12	0.394%	–
CC(C)Oc1ccc2c(=O)c(-c3ccccc3)coc2c1	-5.36%	–
CN1CCN(c2cc3c(nn2)Oc2ccccc2N3C)CC1	1.46% [at 23.8 µM]	–
O=C(O)[C@H](CC(=O)N1C[C@@H]2CCCC[C@H]2C1)Cc1ccccc1	6.96%	–
Nc1nc2ccc([N+](=O)[O-])cc2s1	0.8% [at 88.3 µM]	–
CC=CC[C@@H](C)C(=O)[C@H]1C(=O)N[C@@H](C(C)C)C(=O)N(C)CC(=O)N(C)[C@@H](CC(C)C)C(=O)N[C@@H](C(C)C)C(=O)N(C)[C@@H](CC(C)C)C(=O)N[C@@H](C)C(=O)N[C@H](C)C(=O)N(C)[C@@H](CC(C)C)C(=O)N(C)[C@@H](CC(C)C)C(=O)N(C)[C@@H](C(C)C)C(=O)N1C	-4.94%	–

Compound	protection from virus-induced death	Potency
Cc1csc(NC(=O)c2sc3nc4c(c(C(F)(F)F)c3c2N)CCC4)n1	-6.74%	–
CC(C(=O)O)c1ccc(C(=O)c2cccs2)cc1 (stereo not given)	5.45%	–
Cc1ccc(O)c(-n2nc3ccccc3n2)c1	6.64%	–
Nc1ncnc2c1ncn2[C@@H]1O[C@@H](CO)[C@H](O)[C@H]1O	3.79% [at 23.8 µM]	–
O=C(Nc1ncc([N+](=O)[O-])s1)c1cccs1	2.95%	–
CC1=C(CO)C(=O)O[C@@H]([C@@H](C)[C@H]2CC[C@H]3[C@@H]4C[C@H]5O[C@]56[C@@H](O)C=CC(=O)[C@]6(C)[C@@H]4CC[C@]23C)C1	-0.531%	–
Cc1cc(O)c2c(c1)C(=O)c1cc(O)cc(O)c1C2=O	0.358%	–
O=C(O)CCC(=O)c1ccc(-c2ccccc2)cc1	-0.858%	–
CC(C(=O)O)c1ccc(C(=O)c2ccccc2)s1 (stereo not given)	-0.72%	–
NC(N)=NN=C(/C=C/c1ccc([N+](=O)[O-])o1)/C=C/c1ccc([N+](=O)[O-])o1	-9.16%	–
S=C(SSC(=S)N1CCCCC1)N1CCCCC1	–	7740 nM (active)
O=C(Nc1ccc(Br)cc1)c1cc(Br)cc(Br)c1O	18.8%	–
CC1(C)Cc2c(sc(NC(=S)NC(=O)c3ccccc3)c2C(=O)O)CO1	2.03%	–
O=c1c2ccccc2[se]n1-c1ccccc1	-9.75%	–
CCCCCCCCCCCC(=O)[O][Sn]([CH2]CCC)([CH2]CCC)[O]C(=O)CCCCCCCCCCC	-3.89%	–
O=c1c(-c2ccc(O)cc2)coc2cc(O)ccc12	-6.51%	–
COc1cc(NC(C)CCCN)c2ncccc2c1 (stereo not given)	2.41%	–
O=C(O)c1ccccc1NCCc1ccccc1	-1.69%	–
Cc1c(C(=O)O)c(O)cc2c1C(=O)c1c(O)c([C@@H]3O[C@H](CO)[C@@H](O)[C@H](O)[C@H]3O)c(O)c(O)c1C2=O	-2.94%	–
Cc1c(N)c(=O)n(-c2ccccc2)n1C	1.04%	–
